Values joined by “and” are separate entries in the source; they are usually repeats but may differ in a detail not shown here. Equal entries are not always repeated. Inconclusive results are not listed. Active and inactive are the calls of the source.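 The calls were made as follows: active = compound pushes the radio-tagged natural neuropeptide S off its receptor in a binding test; inconclusive = any compound that did not displace the tagged ligand; inactive = never assigned.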
molecular target: Neuropeptide S receptor (Homo sapiens) (UniProt Q6W5P4); assay: Confirmation Concentration-Response Assay for Antagonists of the Neuropeptide S Receptor: Radioligand Displacement; conditions: CHO-hNPSR cells, [125I]Y10-NPS displacement, 1.5 h
Sequence (Q6W5P4 whole entry, looked up): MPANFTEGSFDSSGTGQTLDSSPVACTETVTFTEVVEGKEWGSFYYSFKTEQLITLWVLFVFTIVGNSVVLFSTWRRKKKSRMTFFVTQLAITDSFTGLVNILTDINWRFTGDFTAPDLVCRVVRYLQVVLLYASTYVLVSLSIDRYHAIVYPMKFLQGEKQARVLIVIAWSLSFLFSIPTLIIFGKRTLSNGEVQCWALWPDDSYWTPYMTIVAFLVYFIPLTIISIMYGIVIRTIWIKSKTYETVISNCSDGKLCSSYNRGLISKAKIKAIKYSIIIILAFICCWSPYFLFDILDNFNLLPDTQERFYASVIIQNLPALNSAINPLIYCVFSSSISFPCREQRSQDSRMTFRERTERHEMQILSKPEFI
From the text: NIH Chemical Genomics Center [NCGC] NIH Molecular Libraries Probe Production centers Network [MLPCN] MLPCN Grant: X01-DA026210-01 Assay Submitter (PI): Heilig, Markus Alexander NCGC Assay Overview: Neuropeptide S receptor (NPSR), previously known as GPR154, is a recently de-orphanized G protein coupled receptor. Its endogenous ligand is the 20 amino acids peptide Neuropeptide S (NPS). […] NPS and its receptor are found in various tissues. Specifically they are highly expressed in brain areas that have been implicated in modulation of arousal, stress and anxiety. Central administration of NPS in mice produces an unusual profile of activity by inducing wakefulness and arousal, while at the same time suppressing anxiety. Therefore, NPSR may represent a novel drug target for the treatment of sleep and anxiety disorders. As one method of confirming the specific activity of compounds active in the primary screen (AID 1461), we developed an assay to measure the displacement of radio-labeled native ligand, NPS, from its receptor in vitro.
The assay was carried out as described (Xu et al. (2004) Neuron, 43: 487-497) with minor modification. Y10-NPS labeled with 125I was bought from NEN Perkin Elmer (Boston, MA). CHO cells stably expressing human NPSR were seeded into 24-well plates and cultured until reaching 90-95% confluency. Cells were washed with 1ml PBS once and then incubated with radioligand with or without compounds or in DMEM medium containing 0.1% bovine serum albumin at 20C for 1.5 hr. Increasing concentrations of compounds or unlabeled human NPS were used to compete with 0.15 nM [125I] Y10-NPS. Nonspecific binding was determined in the presence of 1 uM unlabeled human NPS. Cells were washed twice with cold PBS and lysed with 1 N NaOH. Bound radioactivity was counted in a liquid scintillation counter.

Potency, active:
N#CC1=C(NC=NCc2ccccc2)Oc2ccc3ccccc3c2C1c1ccccc1 (stereo not drawn) 321 nM
COc1cccc(C2c3c(ncn(CCN4CCOCC4)c3=N)Oc3ccc4ccccc4c32)c1 (stereo not drawn) 439 nM
COc1cccc(C2c3c(ncn(-c4ccccc4)c3=N)Oc3ccc4ccccc4c32)c1 (stereo not drawn) 266 nM
CCOC(=O)CC(=O)Nc1ncnc2c1C(c1ccccc1)c1c(ccc3ccccc13)O2 (stereo not drawn) 616 nM
O=C1OC(c2ccccc2)(c2ccccc2)N2CCN(C(=O)NCc3ccc(F)cc3)CC12 (stereo not drawn) 5.62 nM
COc1ccc(C2c3c(ncn(CCN4CCOCC4)c3=N)Oc3ccc4ccccc4c32)cc1OC (stereo not drawn) 256 nM and 190 nM
CCOC(=O)C1CCCN(c2ncnc3c2oc2ccccc23)C1 (stereo not drawn) 26400 nM
N=c1c2c(ccn1-c1ccccc1)Oc1ccc3ccccc3c1C2c1ccccc1 (stereo not drawn) 367 nM

— PubChem BioAssay AID1493 (National Center for Advancing Translational Sciences (NCATS), 2009)
